Assay results as given in ChEMBL document CHEMBL4513135, “CO-ADD screening of IQOG CSIS (Spain) compounds”.
Entries with a potency or affinity are not part of this list.

Key:
Klebsiella pneumoniae = details: Concentration 32 ug.mL-1; ASSAY_TEST Inhibition of Bacterial Growth; detection method Absorption (OD600); MEDIA CAMHB; plate type 384well; NBS; CORNING #3640; time 18 hr
Candida albicans = details: 32 ug/mL
Cryptococcus neoformans = details: Concentration 32 ug.mL-1; ASSAY_TEST Inhibition of Fungal Growth; detection method Resazurin; Absorption (OD600-OD570); plate type 384well; NBS; CORNING #3640

| Structure (SMILES) | Inhibition (Klebsiella pneumoniae) [%] | Inhibition (Candida albicans) [%] | Inhibition (Cryptococcus neoformans) [%] |
| --- | --- | --- | --- |
| COc1cccc(C2c3c(nc4c(c3N)CCCC4)Oc3ccc4ccccc4c32)c1 (stereo not drawn) | 7.83 | -0.15 | -0.19 |
| COc1ccc(C2c3c(ccc4ccccc34)OC(=NBr)C2(Br)C#N)cc1 (stereo not drawn) | 26.17 | 10.1 | -63.65 |
| COc1cc(Br)c(C=O)cc1OC | 3.95 | 3.94 | -3.9 |
| CC(=O)N1CC(=O)NC1=S | 17.26 | 1.1 | 1.05 |
| CSC1=NC(=Cc2ccccc2)C(=O)N1C | -0.86 | 3.12 | -9.15 |
| C#CCNc1ccc(Cl)nn1 | 15.08 | 3.36 | -43.23 |
| Cc1ccc(CNNC(N)=O)cc1.Cl | 11.02 | -0.27 | -5.64 |
| N#Cc1ccc(Br)cc1N | 26.43 | 18 | -4.02 |
| N#CC1=C(N)Oc2ccc3ccccc3c2C1 | -0.19 | 0.68 | -44.07 |
| N#Cc1c(-c2ccccc2)c2c(ccc3ccccc32)oc1=O | 13.16 | 0.36 | -9.44 |
| NOC(=O)C1CCN(Cc2ccccc2)CC1 | 4.34 | 1.62 | -5.93 |
| O=Cc1ccc(OCCO[N+](=O)[O-])cc1 | 8.5 | 5.46 | -2.32 |
| CSC1=NC2(CC2c2ccccc2)C(=O)N1 (stereo not drawn) | 20.57 | -0.24 | 1.03 |
| CC(C)(C)OC(=O)Nc1ccc(Br)cn1 | 23.74 | 1.83 | -55.05 |
| COc1ccc(C=C2N=C(SC)N(C)C2=O)cc1 | -13.67 | 0.01 | -7.91 |
| CCOC(=O)c1c[nH]c2ccc(OCc3ccccc3)cc12 | 12.72 | 0.34 | -4.09 |
| CC(=O)NC(=Cc1ccccc1)C(=O)O | 19.96 | 2.49 | -0.91 |
| COC(=O)C(NC(=O)c1ccccc1)=C(C)c1ccccc1 | 19.09 | -0.01 | -1.2 |

| Structure (SMILES) | Inhibition (Klebsiella pneumoniae) [%] | Inhibition (Candida albicans) [%] | Inhibition (Cryptococcus neoformans) [%] |
| --- | --- | --- | --- |
| O=C(Cc1c[nH]c2ccccc12)NN=C1CCCCCC1 | -21.31 | 1.07 | -2.54 |
| O=C1OC(c2ccccc2)=NC1=Cc1ccccc1Cl | 11.08 | 1.66 | -1.51 |
| CCC(Cc1ccccc1)NNC(=O)c1cc2ccccc2[nH]1 (stereo not drawn) | -8.95 | 1.13 | -1.62 |
| C#CCN(Cc1ccccc1)c1nc(N)c(C#N)c(-c2ccccc2)c1C#N | -5.74 | 2.73 | -25.11 |
| CC(=O)Oc1ccc(C=C2N=C(C)OC2=O)cc1 | 7.96 | -1 | -2.97 |
| CCCCCCC(C)NNC(=O)c1cc2ccccc2[nH]1 (stereo not drawn) | -31.72 | 3.47 | -2.85 |
| CCOC(=O)c1c(C)nc(/N=N/c2nc(C)c(C(=O)OCC)c(-c3ccccc3)c2C#N)c(C#N)c1-c1ccccc1 | 0.93 | -1.11 | -2.65 |
| CCOc1nc2nc(C)c(C=C3CCN(Cc4ccccc4)CC3)cc2c(-c2ccccc2)c1C#N | 20.16 | 2.44 | -63.91 |
| CSC1=NC(=Cc2cn(C(c3ccccc3)(c3ccccc3)c3ccccc3)c3ccccc23)C(=O)N1C | -25.3 | -0.44 | -10.07 |
| COc1cccc(C2C(C#N)=C(N)Oc3c2ccc2ccccc32)c1 (stereo not drawn) | 8.5 | 3.73 | -38.21 |
| COc1cc(C2CC2(N)C(=O)O)ccc1O (stereo not drawn) | 3.5 | -0.44 | -0.8 |
| O=C1SC(SCc2ccccc2)=NC1=Cc1cccc(OCc2ccccc2)c1 | -15.18 | 0.84 | -8.61 |
| CCCC(C)NNC(=O)Cc1c[nH]c2ccccc12 (stereo not drawn) | 6.53 | 0.38 | 5.38 |
| Cl.Nc1c2c(nc3c1C(c1ccccc1)c1ccc4ccccc4c1O3)CCCC2 (stereo not drawn) | 22.34 | 1.77 | -1.1 |
| CCOC(=O)C1=C(C)OC(N)=C(C#N)C1c1ccc(OC)c(OC)c1 (stereo not drawn) | 9.11 | 3.32 | -51.05 |
| Cl.NNN1CCc2ccccc21 | 17.38 | 2.29 | -9.55 |
| N#C/C(=C\c1ccccc1)C(=O)c1ccccc1 | 5.05 | 4.89 | 5.95 |
| N#Cc1cc(C#N)c(NCc2ccccc2)nc1N | -14.3 | 1.7 | 5.02 |
